59 molecules from PubChem BioAssay AID2315 (National Center for Advancing Translational Sciences (NCATS), 2010) can be followed below.

Several values for one entry are separate records, joined by “and”; a condition that tells them apart may be missing. Equal values may be shown once. The whole screen tested about 290,000 compounds, of which about 27,000 (9.3%) were called active. For the sample, actives were picked, then their nearest neighbours and some compounds at random. Unmarked numbers belong to inactive results. Rule as the data show it: active = inhibition mostly above about 28% (no sharp cut-off); inactive = mostly below about 43%.

This test in a line: A qHTS for Small Molecule Inhibitors of Shiga Toxin. Also: 0% is about no effect. As to conditions: Vero cells, Shiga toxin protein synthesis inhibition reporter; at 38.7 µM, active compounds read high.
With `CCC1(CC)NC(=O)N(CC(=O)OCC(=O)NC(=O)c2ccccc2)C1=O`, the inhibition was 19.1%.
For the molecule `Cc1cccc(NC(=S)NCCc2ccc(Cl)cc2)c1C`, the inhibition was 41.2%.
Consider `O=C(NCCCNc1ccc([N+](=O)[O-])cc1Cl)c1ccccc1F`, for which the inhibition was -2.91%.
For `O=C(N/C(=C\c1ccc(F)cc1)C(=O)N1CCCCCC1)c1ccccc1` the value was -12.7%; for `O=C(Nc1ccc(Cl)cn1)Nc1cccs1`, 65.7% (active); for `CSc1ncccc1C(=O)Nc1ccc(C)cn1`, 34%.
Regarding `O=C(c1ccc2ccccc2n1)N1CCN(c2ccccc2Cl)CC1`, the inhibition was 62.1% (active).
Regarding `CN(C)C(=O)CCC(=O)N1CCCCC1C(=O)Nc1ccc(Oc2ccccc2F)cc1` (centres undefined), the inhibition is -6.54%.
Turning to `Cc1cccc(OC(C)C(=O)N2CCc3ccccc3C2)c1` (centres undefined), the inhibition is -13.5%.
Consider `N#CC1=C(N)N(c2ccccc2)C2=C(C(=O)CCC2)C1c1ccccc1` (centres undefined), for which the inhibition is 20.9%.
As to `CC(=O)Nc1ccc(S(=O)(=O)NC2Cc3ccccc3C2)cc1`, the inhibition is -3.63%.
Take `Oc1ccc(N=Cc2sc3ccccc3c2Cl)cc1`: the inhibition is 77.5% (active).
As for `O=C(Nc1ccncc1)c1ccc([N+](=O)[O-])cc1Cl`, the inhibition was -1.95%.
As for `Cc1ccccc1NC(=O)CSc1nc2ccc(Nc3nc(N4CCOCC4)nc(N4CCOCC4)n3)cc2s1`, the inhibition was 23.8%.
As for `COC(=O)c1cccc(N(C(=O)c2ccco2)C(C(=O)NC2CCCC2)c2ccco2)c1` (centres undefined), the inhibition was -1.98%.
On to `Clc1ccccc1CSc1nnc(-c2ccco2)c(-c2ccco2)n1`, for which the inhibition is -3.95%.
Take `CCN1C(=NCC(C)C)N[C@@H](CCc2ccccc2)[C@H](C(=O)NCC(C)C)[C@H]1C`: the inhibition was -2.89% and 9.38%.
As to `Cn1c(=O)n(C)c2cc(S(=O)(=O)Nc3ccc(F)cc3)ccc21`, the inhibition is 0.488%.
On to `COc1cc(CCC(=O)OCC(=O)Nc2cccc(S(N)(=O)=O)c2)cc(OC)c1OC`, for which the inhibition was -3.91%.
As for `O=C(Cn1c(=O)n(CC2CS2)c2ccccc21)N1CCCCC1` (centres undefined), the inhibition is -7.24%.
Consider `CCCc1nc2scc(-c3ccc(C)cc3)c2c(=O)n1N`, for which the inhibition was 44.2%.
For `C/C(CC(=O)N1CCN(C=O)CC1)=N\NC(=O)c1ccc(Br)cc1` the value was 36.4%.
On to `O=C(CSc1nc2ccc([N+](=O)[O-])cc2[nH]1)c1ccc(Cl)cc1`, for which the inhibition was -3.36%.
In the case of `O=C(CCCO)N/N=C/c1cc(Br)ccc1O`, the inhibition is 13.6%.
With `O=C(CCN1C(=O)[C@@H]2Cc3ccccc3CN2C1=O)NCCc1ccccc1` the figure was -8.8%.
With `Cc1cccc(N2CCN(C(C)C(=O)N3CCc4ccccc43)CC2)c1C` (centres undefined) the figure was 12.5%; with `O=c1oc2cc(O)ccc2cc1-c1ccc(F)cc1`, 70% (active); with `Cc1noc(C)c1C(=O)N1CCOCC1`, -7.37%.
Regarding `NC(=O)CC(NC(=O)Cc1ccc(Br)cc1)c1ccc(NC2CC3CCC2C3)c([N+](=O)[O-])c1` (centres undefined), the inhibition is 60%.
With `COc1ccccc1CNS(=O)(=O)c1ccc2c(c1)NC(=O)CS2` the figure was 17.1%.
`O=C(NCCc1ccccc1)Oc1ccc(Cl)cc1`: the inhibition was 62.7% (active).
In the case of `CSc1ncccc1C(=O)NC1CCCCCC1`, the inhibition is 27.5%.
For the molecule `Cn1c(CC(=O)Nc2ccc(F)cc2)nnc1SCC(=O)NC1CCCCC1`, the inhibition was -5.18%.
As for `CC(C)(C)Nc1nc(-c2ccccn2)nc2ccccc12`, the inhibition was -14.9%.
As to `CC(C)c1ccc(N(C(=O)c2ccco2)C(C(=O)NC2CCCC2)c2cccnc2)cc1` (centres undefined), the inhibition was 22.5%.
On to `CCOC(=O)C1(CCOc2ccccc2)CCN(C(=O)c2cncs2)CC1`, for which the inhibition was -4.69%.
In the case of `O=C(Nc1ccc(S(=O)(=O)NCC2CCCO2)cc1)c1ccc(F)cc1` (centres undefined), the inhibition was -1.55%.
As to `O=C(c1cccs1)N(Cc1cc2ccccc2[nH]c1=O)CC1CCCO1` (centres undefined), the inhibition is -16%.
For `CCN(CC)Cc1cc(C(C)=O)ccc1O` the value was -16.1%; for `COc1cc(CN2CCC(n3nccc3NC(=O)CCCc3ccccc3)CC2)ccc1O`, 7.77%; for `Cc1nn(CC(=O)NC2CCCCC2)c(=O)c2cccn12`, 1.03%.
Turning to `FC(F)(F)c1nnc2ccc(N3CCN(c4ccccc4)CC3)nn12`, the inhibition is -8.76%.
On to `COc1cc2c(cc1OC)CN(CC(=O)Nc1ccc(F)cc1)CC2`, for which the inhibition is -6.84%.
In the case of `CCN1C(=NCc2ccc(OC)cc2)N[C@@H](CCc2ccccc2)[C@H](C(=O)NCc2ccc(OC)cc2)[C@H]1C`, the inhibition is 2.67% and -2.62%.
With `CC(OC(=O)c1ccc2ccccc2n1)C(=O)c1ccccc1` (centres undefined), the inhibition is 86.7% (active).
With `Cc1nc([N+](=O)[O-])cn1CC(=O)Nc1ccc2c(c1)OCO2`, the inhibition was -7.53%.
As to `COc1ccc(/C=C2\N=C3CCCN3C2=O)cc1`, the inhibition is 84.4% (active).
On to `NS(=O)(=O)c1ccc(NC(=S)NNC(=O)c2cccs2)cc1`, for which the inhibition is 107% (active).
As to `CCCc1nc(-c2cc3cc(C)ccc3[nH]c2=O)no1`, the inhibition is -2.41%.
For `CC(C(=O)NC1CCS(=O)(=O)C1)N1C(=O)/C(=C/c2ccc(Cl)cc2)SC1=S` (centres undefined), the inhibition is -2.44%.
With `COc1cccc(CC(=O)Nc2nc(-c3ccc(OC)c(OC)c3)cs2)c1` the figure was 17.3%; with `Cc1ccc(/C=N/NC(=S)NC2CCCCC2)o1`, 72.6% (active).
For `CCCc1nnc(NC(=O)CCC(=O)NC2CC2)s1`, the inhibition was -4.93%.
For `COc1ccc(OC)c(S(=O)(=O)n2c([N+](=O)[O-])cnc2C)c1`, the inhibition was -7.62%.
On to `CN(C)S(=O)(=O)c1ccc(N/C=C(\[N+](=O)[O-])S(=O)(=O)c2ccccc2)cc1`, for which the inhibition was -2.26%.
As for `O=C(Cn1nc(C(F)(F)F)c2c1CCC2)NCc1ccc(F)cc1`, the inhibition is -2.3%.
For `Cc1oc(-c2ccccc2F)nc1CS(=O)CC(=O)NCCN1CCCCC1C` (centres undefined), the inhibition is -8.05%.
On to `COC(=O)CC1=NN(c2ccccc2)C(=O)C1`, for which the inhibition was 17.6%.
For `COc1cc(C)cc(CN2CCC(Cc3ccccc3)CC2)c1O`, the inhibition is -4.61%.

For orientation: inhibition means the change of the read-out against control, counted positive when it falls.
